Inhibition data for 87 molecules are collected here from PubChem BioAssay AID485346 (Sanford-Burnham Center for Chemical Genomics, 2010).

In all, about 330,000 compounds went through this assay and about 10,000 (3%) were called active. The sample holds actives, similar compounds and a random draw of the others, so the mix is not that of the screen.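 How the source made its calls: active means inhibition of at least 50% at 8 µM in the primary screen; inactive means the rest.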

Broadly, the inhibition is the relative decrease from the control value, in per cent.

Protein Mdm4 (Homo sapiens) + E3 ubiquitin-protein ligase Mdm2 (Homo sapiens), sequence (O15151 whole entry, looked up): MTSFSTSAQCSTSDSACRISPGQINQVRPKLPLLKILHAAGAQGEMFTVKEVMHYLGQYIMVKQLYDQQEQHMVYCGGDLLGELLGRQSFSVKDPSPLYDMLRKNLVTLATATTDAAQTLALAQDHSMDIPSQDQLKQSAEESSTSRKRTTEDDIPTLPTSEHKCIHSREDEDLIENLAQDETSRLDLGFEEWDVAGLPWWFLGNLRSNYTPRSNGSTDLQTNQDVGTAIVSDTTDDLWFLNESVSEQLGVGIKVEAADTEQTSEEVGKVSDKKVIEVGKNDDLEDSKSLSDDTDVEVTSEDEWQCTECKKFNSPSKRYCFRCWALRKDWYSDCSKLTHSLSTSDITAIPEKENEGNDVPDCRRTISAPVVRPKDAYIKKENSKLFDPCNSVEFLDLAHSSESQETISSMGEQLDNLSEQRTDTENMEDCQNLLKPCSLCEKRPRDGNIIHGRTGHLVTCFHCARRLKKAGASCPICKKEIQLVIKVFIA
Protein Mdm4 (Homo sapiens) + E3 ubiquitin-protein ligase Mdm2 (Homo sapiens), sequence (Q00987 whole entry, looked up): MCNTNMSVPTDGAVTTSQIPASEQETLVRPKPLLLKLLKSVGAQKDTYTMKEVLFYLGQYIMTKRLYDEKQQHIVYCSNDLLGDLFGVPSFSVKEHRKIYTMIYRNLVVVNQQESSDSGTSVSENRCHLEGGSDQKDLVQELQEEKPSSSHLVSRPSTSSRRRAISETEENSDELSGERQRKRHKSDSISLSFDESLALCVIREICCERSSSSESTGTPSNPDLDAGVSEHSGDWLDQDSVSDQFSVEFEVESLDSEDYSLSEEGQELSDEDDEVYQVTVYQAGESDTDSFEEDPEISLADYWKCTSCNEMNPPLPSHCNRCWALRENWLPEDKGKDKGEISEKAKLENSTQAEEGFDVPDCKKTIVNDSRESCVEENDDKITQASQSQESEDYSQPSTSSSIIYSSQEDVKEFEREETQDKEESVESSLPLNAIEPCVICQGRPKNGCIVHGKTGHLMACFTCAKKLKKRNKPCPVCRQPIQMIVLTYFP

The assay concerns the target Protein Mdm4 (Homo sapiens) + E3 ubiquitin-protein ligase Mdm2 (Homo sapiens) (UniProt O15151+Q00987). Description: inhibitors of human Mdm2-MdmX association, primary screen, cell-based, luminescence, split luciferase, SaOS-2, uHTS (AID 485346). The following applies: SaOS-2 split-luciferase Mdm2/MdmX complementation, at 8 µM, hits give high values.
`COc1ccc(C2=NN(C(=O)c3cccnc3)C(c3ccccc3)C2)cc1` (configuration not stated): the inhibition was 19.9% (inactive).

As to `FC(F)(F)c1ccc(CN2C[C@@H]3C(c4ccccc4)C4(c5ccccc5)CC3(C4)[C@H]2c2ccccc2)cc1` (some centres not stated), the inhibition was 93.9% (active).

Take `O=C(NNC(=O)C1C2CCC(C2)C1C(=O)O)c1ccc(Cl)cc1` (configuration not stated): the inhibition is -14% (inactive).

Take `Cc1cccc(OCC(O)Cn2c(N3CCCCC3)nc3c2c(=O)[nH]c(=O)n3C)c1` (configuration not stated): the inhibition was -19.9% (inactive).

With `Cc1cccc(NC(=O)C(C)SCc2ccccc2)c1` (configuration not stated), the inhibition was 0.19% (inactive).

As for `CCOC(=O)/C=c1\s/c(=C\c2ccccc2OC)c(=O)n1CC(=O)N1CCOCC1`, the inhibition is 11.5% (inactive).

Turning to `O=C(C1CC(=O)N(C2CCCC2)C1)N1CCN(c2cccc(C(F)(F)F)c2)CC1` (configuration not stated), the inhibition is 4.03% (inactive).

Regarding `Cc1cccc(C)c1NC(=O)CCS(=O)(=O)c1cccc2nsnc12`, the inhibition was -1.39% (inactive).

As to `COc1ccc(C(=O)OCC(=O)N2CC(=O)Nc3ccccc32)cc1Br`, the inhibition was -3.51% (inactive).

With `O=C(/C=C/c1ccc(OCc2c(F)cccc2Cl)cc1)N1CCOCC1`, the inhibition was 88.9% (active).

Consider `N#Cc1c(NCCO)ccc([N+](=O)[O-])c1NCCO`, for which the inhibition is -1.81% (inactive).

As to `Cc1ccc(C)c(N2CCN(C(=O)CCCn3c(=O)c4cccn4c4cccnc43)CC2)c1`, the inhibition was 1.5% (inactive).

Consider `O=C(Nc1ccc(-c2csc(Nc3cccc(C(F)(F)F)c3)n2)cc1)c1cccc(C(F)(F)F)c1`, for which the inhibition was 69.4% (active).

For the molecule `CCCCNC(=O)CSc1nc2n[nH]c(C)c2c(=N)n1-c1cccc(Cl)c1C`, the inhibition was -6.85% (inactive).

For the molecule `NC(=O)c1nsc(C(=O)N(CCCN2CCOCC2)C(C(=O)NC2CCCCC2)c2ccc(Cl)cc2)c1N` (configuration not stated), the inhibition is -0.899% (inactive).

For the molecule `COc1cc([N+](=O)[O-])ccc1NC(=O)CN1CCCC1`, the inhibition was -4.27% (inactive).

Take `COc1ccc(N(C(=O)c2ccc(C)cc2)S(=O)(=O)c2cccs2)cc1`: the inhibition was 17.4% (inactive).

`N/C(=N\OC(=O)/C=C/c1ccccc1)c1ccc(Br)cc1`: the inhibition was 13.5% (inactive).

Take `CCC1CCCCN1CCCNC(=O)c1cc2c(Cl)nc3ccccc3c2s1` (configuration not stated): the inhibition is 58.7% (active).

Take `CN1C(=O)[C@H]2[C@@H](/C=C/c3ccccc3)N3C(=O)CN(Cc4ccc(-c5ccccc5)cc4)C(=O)[C@@]3(C)[C@H]2C1=O`: the inhibition was 22.2% (inactive).

For `CC(C)(O)C(=O)NN(C(=O)c1ccccc1)c1cccc(Br)c1`, the inhibition was -9.41% (inactive).

Turning to `CN(c1ccc(OCC(=O)NC2=NCCS2)cc1)S(=O)(=O)c1ccc(F)cc1`, the inhibition was -19.2% (inactive).

With `O=C(NN1CCOCC1)c1cccc(F)c1`, the inhibition was 6.11% (inactive).

On to `Cc1ccc(N2CC(C(=O)NCCS(=O)(=O)N3CCN(c4ccccc4)CC3)CC2=O)cc1` (configuration not stated), for which the inhibition was 37.2% (inactive).

As to `CCOc1cc(/C=N/Nc2cc(C)nc3ccc(C)cc23)ccc1O`, the inhibition was 3.4% (inactive).

On to `c1ccc(-c2cc3c(NCC4COc5ccccc5O4)ncnc3s2)cc1` (configuration not stated), for which the inhibition is 31.6% (inactive).

As for `Cc1cc(C)c2nc(N(CCN(C)C)C(=O)/C=C/c3cccs3)sc2c1`, the inhibition is 47.5% (inactive).

For `Cc1nc2ccccc2nc(=O)c1NNc1ccc([N+](=O)[O-])cc1`, the inhibition was -2.46% (inactive).

In the case of `COc1ccc(CCNC(=O)COC(=O)Cc2cccc(F)c2)cc1`, the inhibition was 5.4% (inactive).

Regarding `COc1ccc(Br)c2c1C(=O)CC2`, the inhibition was 7.81% (inactive).

With `Cc1n[nH]c(C)c1S(=O)(=O)N1CCCC(C(=O)Nc2ccc(Br)cc2)C1` (configuration not stated), the inhibition is 18.8% (inactive).

For the molecule `Cc1ccc(C(=O)N/C(=C/c2ccc(-c3cccc([N+](=O)[O-])c3)o2)C(=O)NCCCN(C)C)cc1`, the inhibition is 78.3% (active).

Consider `CCOC(=O)C1(CCOc2ccccc2)CCN(Cc2cc(OC)c(O)cc2Cl)CC1`, for which the inhibition is 28.9% (inactive).

Take `Cc1cc(NC(=O)CCC(=O)N(c2cccc(F)c2)C(C(=O)NC2CCCC2)c2ccncc2)no1` (configuration not stated): the inhibition is -20% (inactive).

As for `COc1ccc(C(=O)NC(=S)NNC(=O)CCc2ccccc2)cc1`, the inhibition is 58.1% (active).

For the molecule `O=C(NNC(=O)c1cc(S(=O)(=O)N2CCCCC2)ccc1Cl)c1ccccc1O`, the inhibition was 16.6% (inactive).

Turning to `Cc1c(C=O)c2ccccc2n1CCOc1ccccc1`, the inhibition is 11.3% (inactive).

As to `C=CCNCCCCOc1ccccc1`, the inhibition is -9.48% (inactive).

As to `COC(=O)[C@@H]1C[C@@]2(O)[C@H](O)[C@H](O)[C@H](O)C[C@H]2N1Cc1ccc(C)s1`, the inhibition is 7.36% (inactive).

Regarding `COc1ccccc1N(CC(=O)N/N=C(\C)c1ccccc1O)S(=O)(=O)c1ccc(C)cc1`, the inhibition is 52.3% (active).

For the molecule `CN(C)c1ccnc2sc3c(=O)n(Cc4ccccc4)cnc3c12`, the inhibition is 59.1% (active).

Regarding `CC(=O)c1ccc(S(=O)(=O)N2CCC3(CC2)OCCO3)cc1`, the inhibition was -6.56% (inactive).

On to `Cc1c(C(=O)NCCN2CCOCC2)sc2nc(-c3ccc(F)cc3)cn12`, for which the inhibition is 7.76% (inactive).

As to `N=c1n(CCc2ccccc2)c2ccccc2n1Cc1ccccc1F`, the inhibition is 64.2% (active).

On to `Cc1ccc(OCC(=O)Nc2ccc(NC(=O)c3cccs3)cc2)c(C)c1`, for which the inhibition is 13.5% (inactive).

Consider `Cc1ncn2cc(-c3ccc(Cl)cc3Cl)[nH]c(=O)c12`, for which the inhibition is 7.48% (inactive).

Take `CCOc1ccc2c(=O)c(-c3ccc4c(c3)OCCCO4)c(C)oc2c1`: the inhibition is 19.6% (inactive).

Take `O=C(NC1CCCC1)C1CCN(C(=O)Nc2cccc(Cl)c2)CC1`: the inhibition is -30.9% (inactive).

As for `c1ccc2c(NCC3CCCO3)nc(-c3ccncc3)nc2c1` (configuration not stated), the inhibition was -16.8% (inactive).

For the molecule `CCC12CN3CC(CC)(CN(C1)C31C(=O)N(C)c3ccc(C)cc31)C2=O` (configuration not stated), the inhibition was 5.2% (inactive).

`O=C(Nc1nc(-c2cccnc2)cs1)c1ccccc1F`: the inhibition was -52.4% (inactive).

For the molecule `CN(C)c1ccc(C=C2C(=O)OC3(CCCC3)OC2=O)cc1`, the inhibition was -3.25% (inactive).

Turning to `Cc1ccc(Nc2nnc(SC(C)C(=O)NC3CC3)s2)cc1` (configuration not stated), the inhibition is 22.3% (inactive).

With `COc1ccc(NC(=O)CN(C)C(=O)/C=C/c2cn(Cc3ccccc3)nc2-c2cccnc2)cc1`, the inhibition is 9.31% (inactive).

As for `CN=C(NC#N)NCCSCc1nc[nH]c1C`, the inhibition is 2.92% (inactive).

On to `COc1ccc(-c2nnc(SCC(=O)c3ccc4c(c3)OCCO4)o2)cc1`, for which the inhibition is 17.3% (inactive).

Regarding `Cc1ccc(-c2ccc(=O)n(CC(=O)NCCCN3CCCCC3)n2)cc1`, the inhibition is 2.15% (inactive).

`COc1c(N2CCN(C(=S)Nc3ccccc3F)C(C)C2)c(F)cc2c(=O)c(C(=O)O)cn(C3CC3)c12` (configuration not stated): the inhibition was -14.1% (inactive).

In the case of `COc1cccc2sc(NNC(=O)c3nc4ccccc4s3)nc12`, the inhibition is 59.4% (active).

In the case of `C=CCSc1nsc(NC(=O)Nc2cccc(C(C)=O)c2)n1`, the inhibition was 94.3% (active).

With `COc1ccc(-c2nnc(SC(C)C(=O)NC3CC3)o2)cc1` (configuration not stated), the inhibition was 19.9% (inactive).

Turning to `COc1cc(C(CCN2CCN(c3ccccc3)CC2)c2c(OC)cc(OC)c3ccc(=O)oc23)cc(OC)c1OC` (configuration not stated), the inhibition was 15.2% (inactive).

Take `Cc1cc(=O)[nH]c2nnnn12`: the inhibition is 6.21% (inactive).

With `COc1cc(NC(=O)c2cncc(-c3ccc(C#N)cc3)c2)cc(C(=O)Nc2cccc(C(F)(F)F)c2)c1`, the inhibition is 59.6% (active).

Take `Cc1cccc([C@@H]2[C@@H]3C(=O)N(Cc4ccccc4)C(=O)[C@@H]3[C@]3(Cc4ccc(Cl)cc4)C(=O)N(c4cccc(Cl)c4)C(=O)N23)c1`: the inhibition is 8.94% (inactive).

`CCOc1ccc(CN2CCN(Cc3c[nH]c4ccccc34)CC2)cc1`: the inhibition was 20.2% (inactive).

With `COC(=O)C1=CN(C)C=C(C(=O)OC)C1c1ccc(Cl)cc1Cl`, the inhibition is 67.5% (active).

For `O=C(/C=C/c1cccc([N+](=O)[O-])c1)OCC(=O)N1CCOCC1`, the inhibition was 9.38% (inactive).

For `CCCC[C@@H]1CN=C(N)N1CCc1cc(C(F)(F)F)cc(C(F)(F)F)c1`, the inhibition was 68.1% (active).

Regarding `O=C1[C@H]2[C@@H](c3ccc(Cl)cc3)N3C(=O)N(c4cccc(F)c4)C(=O)[C@@]3(Cc3ccccc3)[C@H]2C(=O)N1C1CCCCC1`, the inhibition was 4.69% (inactive).

Take `COc1ccc2nc(NC(=O)NC3CCCCC3)sc2c1`: the inhibition is -142% (inactive).

Consider `O=C1NC(c2cc3c(cc2Cl)OCO3)Oc2ccccc21` (configuration not stated), for which the inhibition was 2.99% (inactive).

Regarding `O=C(NC1C2CC3CC(C2)CC1C3)c1ccc(N2CCNCC2)c([N+](=O)[O-])c1` (configuration not stated), the inhibition was 34.8% (inactive).

Take `COc1cc2c(cc1OC)CN(C(=O)c1cc(=O)c3ccccc3o1)CC2`: the inhibition is 49.8% (inactive).

For the molecule `C=CCC[C@H](Cc1ccc(F)cc1)C(=O)OC[C@H](C)NC(=O)[C@H](CC=C)CC(=O)N(CCO)Cc1ccccc1`, the inhibition is -2.85% (inactive).

In the case of `Cc1nc(N2CCN(c3ccccn3)CC2)c2c(C)c(C(=O)Nc3ccc(F)cc3)sc2n1`, the inhibition is 35.2% (inactive).

Take `O=C(CCc1nnc(Cc2ccc3c(c2)OCO3)o1)NCCc1ccccc1Cl`: the inhibition was 6% (inactive).

With `CN1CCN(CC#CCC2(O)c3ccccc3-c3ccccc32)CC1`, the inhibition is 16.2% (inactive).

As to `CCOc1ccc(C(=O)CCC(=O)Nc2ccncc2)cc1`, the inhibition was 13.9% (inactive).

With `Cn1cc(S(=O)(=O)NC(c2ccccc2)c2ccccc2)c(=O)n(C)c1=O`, the inhibition is 7.36% (inactive).

`CC(=O)c1ccc2c(c1)c1ccccc1n2CC(C)C`: the inhibition was 47.4% (inactive).

In the case of `CCC(CO)Oc1cc(NCc2ccccc2)c2ncn(C3CCCC3)c2c1` (configuration not stated), the inhibition was 7.28% (inactive).

`COc1ccc(CNC(=O)C[C@H]2C[C@H](C(=O)N3CCOCC3)[C@@]3(CCC4CCCC4)c4[nH]c5ccc(Cl)cc5c4CCN3C2=O)cc1OC`: the inhibition was 92.6% (active).

Take `CCN(CC(=O)NCc1ccc(F)cc1)S(=O)(=O)c1ccc(Cl)s1`: the inhibition was -3.24% (inactive).

For the molecule `CCOC(=O)C1C(c2ccc(OC)c(OC)c2)c2c([nH][nH]c2=O)CC1(C)O` (configuration not stated), the inhibition is -7.74% (inactive).

In the case of `CCCCN(CCCC)CCC(O)c1cc2c(Cl)cc(Cl)cc2c2cc(C(F)(F)F)ccc12` (configuration not stated), the inhibition was 60.8% (active).

On to `COc1cc2c(cc1OC)CN(C(=O)c1cc(S(=O)(=O)N3CCCCC3)ccc1Cl)CC2`, for which the inhibition was 20.3% (inactive).
